Data on 27 compounds can be found in PubChem BioAssay AID743158 (Broad Institute, 2013).

The assay can be described thus: viability loss in A549 lung cancer cells – cell-based, CellTiter-Glo luminescence, dry powder, set 5, cytotoxicity control, dose response (AID 743158).

Entries with a potency or affinity are not part of this list. Calls of active or inactive are those of the source.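 How the source made its calls: active means cell killing with a fitted half-maximal concentration at most twice the top valid dose tried; inconclusive means flat fit between -70 and -30 percent, or an invalid fit; inactive means the rest.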

In the case of `O=c1[nH]c2ccccc2n1CCOc1ccccc1`, the compound was called inactive. Take `Cc1ccc2c(c1)[nH]c(=S)n2CCOc1ccccc1`: the compound was classed as inactive. For `Cc1ccc(OCCn2cnc3ccccc32)cc1`, the call was inactive. On to `Fc1cccc2c1[nH]c(=S)n2CCOc1ccccc1`, for which the compound was classed as inactive.

Regarding `Cc1ccccc1OCCn1c(=S)[nH]c2ccccc21`, the call was inactive.

For the compound `Cc1ccc(OCCn2c(=S)[nH]c3ccccc32)c(C(C)C)c1`, the compound was called inactive. With `S=c1[nH]c2ccccc2n1CCOc1ccc(Cl)cc1` the entry was “inactive”. With `Cc1ccc(C(C)C)c(OCCn2c(=S)[nH]c3ccccc32)c1` the entry was “inactive”; with `CCOC(=O)c1c(NC(=O)CN2CCN(C)CC2)sc(C)c1-c1ccc(C)cc1`, “inactive”. As to `Cc1cccc(OCCn2c(=S)[nH]c3cc(C(F)(F)F)ccc32)c1`, the call was inactive. For `CCOc1ccc(OCCn2c(=S)[nH]c3ccccc32)cc1`, the compound was called inactive. Regarding `COC(=O)C1=C(C)N(Cc2ccc(Cl)cc2)C(=S)NC1c1ccc(Br)cc1` (configuration not stated), the result was inactive. Turning to `Cc1ccc(OCCn2c(SCCO)nc3ccccc32)c(C(C)C)c1`, the compound was called inactive.

For the compound `Fc1ccccc1OCCn1c(=S)[nH]c2ccccc21`, the outcome was inactive.

With `Cc1ccc(OCCn2c(C)nc3ccccc32)cc1`, the call was inactive. Consider `COC(=O)C1=C(C)N(Cc2ccc(Br)cc2)C(=S)NC1c1ccc(F)cc1` (configuration not stated), for which the result was inactive.

Regarding `c1ccc(OCCn2cnc3ccccc32)cc1`, the compound was called inactive.

Take `CCOC(=O)c1c(-c2ccc(F)cc2)csc1NC(=O)CN1CCN(C)CC1`: the result was inactive. Take `CCOC(=O)c1c(-c2ccc(F)cc2)csc1NC(=O)CN1CCN(CC)CC1`: the outcome was inactive. The entry for `COC(=O)C1=C(C)N(Cc2ccc(Br)cc2)C(=S)NC1c1ccc(OC)cc1` (configuration not stated) is “inactive”; for `S=c1[nH]c2cccc(Cl)c2n1CCOc1ccccc1` it is “inactive”. With `CCOC(=O)c1c(-c2ccc(OC)cc2)csc1NC(=O)CN(C)CC(=O)N(C)C`, the call was inactive. The entry for `S=c1[nH]c2ccccc2n1CCOc1ccccc1` is “inactive”. The entry for `CCOC(=O)c1c(NC(=O)CNCCN(C)C)sc(C)c1-c1ccccc1` is “inactive”. With `COC(=O)C1=C(C)N(Cc2ccc(F)cc2)C(=S)NC1c1cccc(F)c1` (configuration not stated) the entry was “inactive”; with `Cc1ccc(OCCn2c(=S)[nH]c3ccccc32)cc1`, “inactive”. Turning to `COC(=O)C1=C(C)N(Cc2ccccc2)C(=S)NC1c1ccc(Br)cc1` (configuration not stated), the result was inactive.
